Only some compounds are listed: those with a hit (about 9% of all), similar ones and a draw of the others.
PLK1 PBD inh: PLK1 (human) polo-box domain binding inhibition. P53350. hit rate 2.8% among 360,000. Potency, µM, without a hit: max response, negative = inhibition, most hits filed as inhibitors. Plk1 PBD binding of FITC phosphopeptide, fluorescence polarization; also: series mostly up to about 57 µM; % is scaled to controls: 0 for no effect and ±100 for the full control effect; nearly all actives have a fitted effect of over 65% in size
G9a inh: inhibitors of human histone lysine methyltransferase G9a; G9a H3K9 monomethylation, AlphaScreen, 2 h; hit rate 8.8% among 350,000; Potency, µM (series often up to 102 µM), inactives show top-dose activity, negative = inhibition, most hits filed as inhibitors; also: % is scaled to controls: 0 for no effect and ±100 for the full control effect; nearly all actives have a fitted effect of over 75% in size
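Using a bead-based AlphaScreen, monomethylated H3K9 product from 2 h room-temperature reactions (G9a 20 nM, peptide 500 nM, SAM 20 uM) was detected with 0.5 ug/mL rabbit anti-H3K9me1 antibody.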
12-LOX inh: ALOX12 (human) lipoxygenase inhibition | hit rate 1.1% among 580,000 | Potency, µM (doses to about 108 µM), for inactives: top-dose activity change, negative = inhibition, hits mostly inhibitors | purified 12hLO, xylenol orange hydroperoxide absorbance; also: % is scaled to controls: 0 for no effect and ±100 for the full control effect
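Hydroperoxide product was detected by ferrous iron/xylenol orange as the 573 to 405 nm absorbance ratio. Arachidonic acid at 40 uM (final) was turned over for 30 min at room temperature by 150 nM human 12hLO, pH 7.0 Hepes buffer, after 15 min compound preincubation.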
JMJD2A Tudor inh: blocks the human JMJD2A Tudor domain. O75164. Potency, µM (highest dose often 114 µM), for the others: at the highest dose activity change, negative = inhibition, usual class: inhibitors. hit rate 4.4% among 390,000. AlphaScreen JMJD2A-Tudor / H3K4me3 peptide binding; also: % is scaled to controls: 0 for no effect and ±100 for the full control effect; nearly all actives have a fitted effect of over 50% in size
HP1b binding inh: blocks HP1-beta chromodomain binding to methylated histone tails | P83916 | AlphaScreen HP1-beta / biotin-H3K9me3 peptide binding | Potency, µM (top dose mostly 114 µM), for the others: at the top dose activity change, negative = inhibition, hits mostly inhibitors | hit rate 0.56% among 390,000; also: nearly all actives have a fitted effect of over 70% in size
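Compound inhibition of the preformed complex between 50 nM HP1-beta and 50 nM biotinylated H3K9me3 peptide was read by AlphaScreen. Buffer was PBS pH 7.4 with 0.01% Tween-20. Incubations ran 30 min at room temperature, with 10 ug/mL donor/acceptor beads.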
BAZ2B inh: inhibitors of human BAZ2B bromodomain | Q9UIF8 | Potency, µM (titrated, usually from 114 µM), for the others: at the top dose activity change, negative = inhibition, hits mostly inhibitors | AlphaScreen BAZ2B-H3K14Ac peptide displacement | hit rate 4.4% among 360,000; also: % is scaled to controls: 0 for no effect and ±100 for the full control effect; nearly all actives have a fitted effect of over 60% in size
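AlphaScreen luminescence quantifies BAZ2B engagement of H3K14Ac peptide; the protein and biotinylated peptide are both at 50 nM final, buffer PBS pH 7.4 with 0.01% Tween-20, all steps at room temperature.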
* marks the source's active call; other numbers are inactive results; ? = inconclusive; · = no result given; [ ] = remark or other dose. Calls follow the shape of the dose curve; as a rule, active = well fitted curve in the direction sought with a large enough effect; inconclusive = small, poorly fitted or top-dose-only effect, or another doubt; inactive = no such curve, though single readings can be large; an effect the other way counts as inactive or inconclusive. Potency is read from the fitted curve at half-maximal effect.

SMILES | PLK1 PBD inh | G9a inh | 12-LOX inh | JMJD2A Tudor inh | HP1b binding inh | BAZ2B inh
Cc1cccc2sc(NNC(=O)c3ccc(S(=O)(=O)N4CC(C)CC(C)C4)cc3)nc12 (configuration not stated) | -8% | 50µM* | ? | 22µM* | -16% | 8.9µM*
Cc1ccc(-c2csc3ncn(CC(=O)N4CCOCC4)c(=O)c23)cc1C | 30µM* | -32% | -1% | -11%[11.4 µM] | -15% | -12%
COc1ccc(N2CCN(C(=O)CSc3nnc(NC(=O)C4CCC4)s3)CC2)cc1 | -2% | -6%[0.501 µM] | 1% | 2% | 19% | -2%
Cc1ccc(NC(=O)CCc2ccc(S(=O)(=O)NC3CCCCC3)cc2)cc1 | -3% | 1% | 18% | -12% | 23% | 10%[57.1 µM]
Clc1ccc(-c2nnc(CSc3nnc(-c4cccs4)o3)o2)cc1 | 1% | -34%[59 µM] | 135% | 4% | 31% | -1%
CCN(CC)S(=O)(=O)c1ccc(N2CCOCC2)c(NS(=O)(=O)c2cc(C(C)(C)C)ccc2C)c1 | ? | 10µM* | -25% | ? | ? | 1%
c1ccc(CCNc2c3c(nc4ncnn24)CCC3)cc1 | -13% | -2% | 16% | -16% | 21% | 28%
O=C1C=CC(=O)N1c1ccc(O)cc1 | 17µM* | 1µM* | -7% | 40µM* | ? | -5%
O=C(O)c1ccc(N/N=C2/CCSc3ccc(F)cc32)cc1 | -20% | 50µM* | ? | ? | -8% | ?
CCOc1cc(/C=N/Nc2nnc(C)n2N)ccc1OC(C)=O | 4% | 45µM* | ? | 9% | 45% | -14%
Cc1[nH]c(=O)[nH]c(=O)c1S(=O)(=O)N1CCC(C(=O)NC(C)c2ccccc2)CC1 (configuration not stated) | 34µM* | 7% | -5% | ? | 15% | 7%
CC1(C(=O)NS(=O)(=O)Cc2cccc(Cl)c2)CCN1C(=O)Cc1ccc(-c2ccccc2)cc1 (configuration not stated) | 67µM* | · | -20% | · | · | ·
CCOC(=O)[C@H]1[C@H]2COc3ccc(C)cc3[C@@H]2N2C(=O)c3ccc(Cl)cc3NC(=O)[C@@]12C | -25% | · | -27% | -27% | 8% | ·
CC(C)(C)Cc1nnc(NC(=O)c2ccc3c(c2)OCO3)s1 | 15µM* | 8.9µM* | 16% | -19% | ? | -15%
C=CCn1c(CCC(O)COCCC)n[nH]c1=S (configuration not stated) | -9% | -34% | ? | 22µM* | 26% | -27%
Cc1cccc(CS(=O)(=O)CC2Nc3ccc(C(=O)NCc4ccccc4)cc3NC2=O)c1 (configuration not stated) | · | ? | 14% | -10% | -13% | 3%[57.1 µM]
CC(=O)c1cccc(NC(=O)N2CC(C)OC(C)C2)c1 (configuration not stated) | 1% | 6% | -22% | 7% | 28% | -4%
CCOC(=O)/C(=N\Nc1cccc(C(F)(F)F)c1)N1CCOCC1 | 6% | ? | ? | -11% | 38% | ?
CC(=O)N1CCC(C(=O)N2CCN(c3cccc(Cl)c3)CC2)CC1 | · | · | 0% | · | · | ·
CC(O)CNC(=S)Nc1ccccc1 (configuration not stated) | -27% | -2% | 38% | -7% | 33% | -16%
C#CCOCCOCCOCCNc1nc(N2CCN(C(=O)[C@H]([C@@H](C)O)n3cc(CCCCN)nn3)CC2)nc(N2CCN(C(=O)[C@H](CCCCN)n3cc(CCCC)nn3)CC2)n1 | 10% | 19%[2.33 µM] | -24% | -8% | 25% | ?
O=CN1CCN(C(=O)c2ccccc2F)CC1 | -6% | 0%[59 µM] | -2% | -7% | 11% | ·
Fc1ccc(N2CCN(C(c3cccs3)c3nnnn3CCc3ccccc3)CC2)cc1 (configuration not stated) | 24µM* | -8%[59 µM] | -7% | -27%[11.4 µM] | -24% | 0%
O=C1CCCN1CCCN1C(=O)N[C@@H](Cc2ccccc2)C1=O | -7% | 4% | 0% | 6% | 44% | 5%
C/C(O)=C\c1nc2ccccc2oc1=O | -30% | ? | 0% | -13%[11.4 µM] | -13% | -7%
Cc1cccc(S(=O)(=O)NC(=O)C2(C)CCN2C(=O)c2ccccc2CCc2ccccc2)c1 (configuration not stated) | -1% | · | -7% | · | · | ·
O=C1N(Cc2cccnc2)C[C@@H]2C[C@@H](c3ccc(-c4ccccc4)cc3)N3CCC[C@@]123 | -13% | 50µM* | 0% | -22% | 18% | -30%
COc1cc(OC)cc(C(=O)NC(=S)NNC(=O)Cc2cccs2)c1 | -11% | 8.9µM* | ? | -16% | 17% | 22%
